Most compounds without a hit are left out; they make up all but 3.5% or so of the library.
TEAD-YAP inh – TEAD-YAP interaction inhibition. HEK-TIYL cells, TEAD-Gal4/YAP UAS-luciferase luminescence. inhibition, % at 9.12 µM. 1.4% of 640,000 active. AID 1259422; in the data active = inhibition above about 32%;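 note: 0% = median of test compound wells and 100% = reference inhibitor wells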
FBW7 act – activators of human E3 ligase FBW7; AlphaScreen FBW7–phospho-cyclin E peptide binding, activator screen; AID 1259310; Q969H0; normalized activity (activation), % at 26.1 µM; 0.13% of 650,000 active; in the data active = normalized activity above about 1.9%;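 note: purified mutant Fbw7 with reduced substrate affinity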
GPR151 ag – activates the human receptor GPR151. Q8TDV0. PathHunter beta-arrestin GPR151 cells, luminescence. 1% of 650,000 active. AID 1508602. activation, % at 11.2 µM; in the data active = activation above about 4.9%;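 note: 0% = median of compound wells and 100% = cells with positive control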
Target sequence (Q8TDV0 whole entry, looked up): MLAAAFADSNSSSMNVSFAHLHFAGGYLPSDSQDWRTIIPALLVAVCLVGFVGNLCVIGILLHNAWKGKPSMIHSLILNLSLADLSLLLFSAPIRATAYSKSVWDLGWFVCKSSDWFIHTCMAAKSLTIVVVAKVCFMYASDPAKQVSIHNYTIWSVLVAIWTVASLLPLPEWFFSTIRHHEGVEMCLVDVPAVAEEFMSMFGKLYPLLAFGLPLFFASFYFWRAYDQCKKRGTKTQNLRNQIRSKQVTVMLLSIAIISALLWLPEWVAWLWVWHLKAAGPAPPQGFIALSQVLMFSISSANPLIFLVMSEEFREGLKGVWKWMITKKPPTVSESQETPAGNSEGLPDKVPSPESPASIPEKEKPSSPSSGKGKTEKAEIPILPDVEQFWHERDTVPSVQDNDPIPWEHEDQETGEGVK
MITF primary – human MITF inhibition, primary screen; O75030; AlphaScreen MITF homodimerization, bead proximity signal; inhibition, % at 2.6 µM; 0.91% of 650,000 active; AID 1259374; in the data active = inhibition above about 50%;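 note: 0% = vehicle wells with protein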
MITF inh conf – human MITF inhibition, confirmation | AlphaScreen MITF homodimerization, biotin/His-MITF beads | shares compounds with MITF primary | inhibition, % at 2.6 µM | 16% of 4,700 active;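 active = inhibition above a cutoff derived from the DMSO control wells, cut at about 28% in these data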;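 note: 0% = MITF dimer wells with DMSO only; inhibitors lower the bead chemiluminescence by keeping MITF from dimerizing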
AS interf DR – counter-screen: compounds optically interfering with AlphaScreen. shares compounds with MITF primary. AlphaScreen optical interference counterscreen, cell-free. IC50, µM. 6% of 480 active. AID 1259373; call rule not given here
AlphaScreen intf2 – AlphaScreen optical interference, counter-screen; LysRS AlphaScreen counterscreen, signal interference, triplicate; inhibition, % at 2.6 µM; 7.6% of 4,700 active; shares compounds with MITF primary;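 active = inhibition above a cutoff derived from the DMSO control wells, cut at about 30% in these data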
* = called active by the depositor.

Screening O=C1C2C3CC(C2C(=O)N1c1ccccn1)C1C3N=NN1c1ccc(Br)cc1 (stereo unspecified) returned TEAD-YAP inh -5, FBW7 act 0, GPR151 ag 0 and MITF primary 26.
CC1=NN(c2ccccc2)C(=O)C1C(c1ccccc1[N+](=O)[O-])C(C#N)C#N (stereo unspecified) was read as TEAD-YAP inh 16, FBW7 act 0, GPR151 ag 1, MITF primary 52*, MITF inh conf 6 and AlphaScreen intf2 12.
`O=C(CCC/C=C\C[C@@H]1[C@@H](/C=C/[C@@H](O)CCc2ccccc2)[C@H](O)C[C@@H]1O)NC(CO)CO` gave GPR151 ag 1 and MITF primary -17.
For Cc1cc(OCCCN2CCN(C)CC2)cc(C(C)C)c1 the results were TEAD-YAP inh -1, FBW7 act 0, GPR151 ag 0, MITF primary 70*, MITF inh conf 11 and AlphaScreen intf2 23.
Screening CCCCOc1cccc(C(=O)Nc2ccc(Cl)c(-c3nc4ncccc4o3)c2)c1 returned TEAD-YAP inh -7, FBW7 act 0, GPR151 ag -1 and MITF primary -10.
CCCCC[C@H](O)/C=C/[C@H]1C=CC(=O)[C@@H]1CCCCCCC(=O)NCCCCCNC(=O)CCCCC1SC[C@@H]2NC(=O)N[C@H]12 (stereo partly specified) was read as GPR151 ag -2, MITF primary 124*, MITF inh conf 123* and AlphaScreen intf2 101*.
O=C(c1cccnc1)N1CCN(C2CCCC2)CC1 was read as TEAD-YAP inh -2, FBW7 act 0, GPR151 ag 0, MITF primary 64*, MITF inh conf 1 and AlphaScreen intf2 8.
`CC1=C(C(=O)O)N2C(=O)[C@@H](NC(=O)[C@H](N)c3ccccc3)[C@H]2SC1` gave TEAD-YAP inh 5, FBW7 act 0, GPR151 ag 3 and MITF primary 6.
`CCc1ccc2nc(SCC(=O)Nc3nc(C)c(C)s3)c(C#N)cc2c1` gave TEAD-YAP inh -2, FBW7 act -1, GPR151 ag -1, MITF primary 84*, MITF inh conf 22 and AlphaScreen intf2 56*.
`Nc1c(C(=O)Nc2ccc(Br)cc2)sc(=S)n1-c1cccc(C(F)(F)F)c1` gave TEAD-YAP inh 13, FBW7 act 0, GPR151 ag 1 and MITF primary 8.
`CCc1ccc(NC(=O)Cn2nnc(C(=O)OC)c2C(=O)OC)cc1` gave TEAD-YAP inh -1, FBW7 act 0, GPR151 ag 3, MITF primary 52*, MITF inh conf -6 and AlphaScreen intf2 -3.
For CNC(=O)/C(C#N)=C/c1ccc(-c2cc(Cl)ccc2Cl)o1 the results were TEAD-YAP inh -19, FBW7 act 0, GPR151 ag -1 and MITF primary -1.
Cn1cc(CC(=O)N2CCN(c3ccc(-c4ccccn4)nn3)CC2)c2ccccc21 was read as TEAD-YAP inh 42*, FBW7 act -1, GPR151 ag -3, MITF primary 122*, MITF inh conf 108* and AlphaScreen intf2 101*.
O=C(CSc1nc2ccc(NC(=O)c3ccccc3C(=O)N3CCOCC3)cc2s1)Nc1ccc(F)cc1 was read as TEAD-YAP inh 1, FBW7 act 0, GPR151 ag 0 and MITF primary 11.
`NS(=O)(=O)c1ccc(N=Cc2cc3c(cc2[N+](=O)[O-])OCO3)cc1` gave TEAD-YAP inh -2, FBW7 act 0, GPR151 ag 1, MITF primary 64*, MITF inh conf 56*, AS interf DR >6.5 and AlphaScreen intf2 9.
O=C(NCc1nnc2n1CCN(C(=O)c1noc3c1CCCC3)CC2)c1cccc(F)c1 was read as TEAD-YAP inh 4, FBW7 act 0, GPR151 ag 0 and MITF primary 9.
For COc1cccc(OC)c1C(=O)NCc1ccccc1 the results were TEAD-YAP inh -4, FBW7 act 0, GPR151 ag 1 and MITF primary 6.
`O=C1C(=O)N(CCBr)C(c2ccccc2)/C1=C(\O)c1ccccc1` (stereo unspecified) gave TEAD-YAP inh -12, FBW7 act 0, GPR151 ag 0, MITF primary 59*, MITF inh conf -2 and AlphaScreen intf2 -1.
Screening CCOC(=O)CCCCC(=O)c1[nH]c(=O)n(C(=O)c2ccccc2)c1C returned TEAD-YAP inh -5, FBW7 act -2, GPR151 ag 0, MITF primary 89*, MITF inh conf 115* and AlphaScreen intf2 98*.

Bioassay records as filed in PubChem.
